Where “and” joins values, the source holds several entries; their conditions need not be identical. Equal entries are not always repeated. Results filed as inconclusive are left out. A number with no mark means an inactive call. Calls of active or inactive are those of the source. Calls follow the shape of the dose curve; as a rule, active = well fitted curve in the direction sought with a large enough effect; inconclusive = small, poorly fitted or top-dose-only effect, or another doubt; inactive = no such curve, though single readings can be large; an effect the other way counts as inactive or inconclusive.

The term viability denotes a read-out of living cells in per cent, often relative to untreated cells.

Test [1] addresses Cellular tumor antigen p53 (Homo sapiens) (UniProt P04637). In words: Primary qHTS for small molecule compounds that upregulate eGFP-tagged delta133p53alpha (in N-terminal) cells. (AID 2060322). Also: nearly all actives have a fitted effect of over 75% in size. Also: potency is read from the fitted curve at half-maximal effect.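 As to activation: series mostly up to about 56 µM; 0% = DMSO vehicle and 100% = reference activator.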 The following applies: NCI-H358 eGFP-delta133p53alpha fluorescence, 24 h; activation: active compounds read high. The method, boiled down: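 NCI-H358 cells pre-induced 24 h with 10 ng/ml doxycycline to express N-terminal eGFP-delta133p53alpha, then dosed 24 h at 37C without doxycycline; fixed, Hoechst-stained, GFP intensity by laser scanning cytometry, normalized to DMSO (0%) and 57.5 uM 5-azacytidine (100%).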
For orientation: Quantitative high-throughput screening tests each substance at several concentrations.

The target of test [2] is Aldehyde dehydrogenase, mitochondrial (Homo sapiens) (UniProt P05091). Description: qHTS for Inhibitors of the Aldehyde Dehydrogenase Family (ALDH2) Primary screen (AID 2061308).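 Also: plate controls were vehicle for no effect and reference inhibitor for full effect; nearly all actives have a fitted effect of over 55% in size.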
In test [3] the target is Retinaldehyde dehydrogenase 3 (Homo sapiens) (UniProt P47895). In words: qHTS for Inhibitors of the Aldehyde Dehydrogenase Family (ALDH1A3) Primary screen (AID 2061315).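 Also: plate controls were DMSO vehicle for no effect and reference inhibitor for full effect.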
Test [4] can be described thus: BET inhibitor-based combinations targeting novel dependencies in MECOM-rearranged (r) AML: SET-2 cell line (AID 2202231). Also: nearly all actives have a fitted effect of over 35% in size. Also: potency is read from the fitted curve at half-maximal effect.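 As to viability: plate controls were DMSO treated cells for no effect and wells without cells for full effect.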 To be noted: SET-2 AML cells viability, CellTiter-Glo luminescence, 48 h; viability: active compounds read low, concentration not given here. The method, boiled down:
(§1)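 Each compound was tested at eleven concentrations on cells seeded at 500/well. After two days' incubation, ATP-based luminescence reported viability; responses relative to DMSO and blank wells yielded AUC and cell-line-centred Z-AUC.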

Test [5] is described as follows: BET inhibitor-based combinations targeting novel dependencies in MECOM-rearranged (r) AML: OCI-AML3 cell line (AID 2202232). Also: potency is read from the fitted curve at half-maximal effect; nearly all actives have a fitted effect of over 35% in size. To be noted: Potency: OCI-AML3 viability. The method, boiled down:
as §1

Test [6] in a line: BET inhibitor-based combinations targeting novel dependencies in MECOM-rearranged (r) AML: MV-4-11 cell line (AID 2202233). Also: nearly all actives have a fitted effect of over 45% in size. Also: potency is read from the fitted curve at half-maximal effect. The method, boiled down:
(§2)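 First, 500 cells per well were seeded; next, drugs were pinned as 11-point doses; then plates sat 48 hr in the incubator; finally CellTiter-Glo was added and luminescence read, with AUC and Z-AUC computed.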

A short description of test [7]: BET inhibitor-based combinations targeting novel dependencies in MECOM-rearranged (r) AML: HNT-34 cell line (AID 2202234). Also: nearly all actives have a fitted effect of over 35% in size. Also: potency is read from the fitted curve at half-maximal effect. The method, boiled down: as §2
A short description of test [8]: BET inhibitor-based combinations targeting novel dependencies in MECOM-rearranged (r) AML: UCSD-AML1 cell line (AID 2202235). Also: nearly all actives have a fitted effect of over 40% in size. Also: potency is read from the fitted curve at half-maximal effect. The method, boiled down:
as §2

The nature of test [9]: BET inhibitor-based combinations targeting novel dependencies in MECOM-rearranged (r) AML: AML-191 cell line (AID 2202236; also: nearly all actives have a fitted effect of over 35% in size; also: potency is read from the fitted curve at half-maximal effect). A digest of the protocol: as §1
The nature of test [10]: BET inhibitor-based combinations targeting novel dependencies in MECOM-rearranged (r) AML: AML-194 cell line (AID 2202237; also: potency is read from the fitted curve at half-maximal effect; nearly all actives have a fitted effect of over 40% in size). A digest of the protocol: as §1
Test [11] concerns the target Aldehyde dehydrogenase 1A1 (Homo sapiens) (UniProt P00352). Description: qHTS for Inhibitors of the Aldehyde Dehydrogenase Family (ALDH1A1) Confirmatory screens (AID 2061316). Also: nearly all actives have a fitted effect of over 65% in size.

Cellular tumor antigen p53 (Homo sapiens), sequence (P04637 whole entry, looked up): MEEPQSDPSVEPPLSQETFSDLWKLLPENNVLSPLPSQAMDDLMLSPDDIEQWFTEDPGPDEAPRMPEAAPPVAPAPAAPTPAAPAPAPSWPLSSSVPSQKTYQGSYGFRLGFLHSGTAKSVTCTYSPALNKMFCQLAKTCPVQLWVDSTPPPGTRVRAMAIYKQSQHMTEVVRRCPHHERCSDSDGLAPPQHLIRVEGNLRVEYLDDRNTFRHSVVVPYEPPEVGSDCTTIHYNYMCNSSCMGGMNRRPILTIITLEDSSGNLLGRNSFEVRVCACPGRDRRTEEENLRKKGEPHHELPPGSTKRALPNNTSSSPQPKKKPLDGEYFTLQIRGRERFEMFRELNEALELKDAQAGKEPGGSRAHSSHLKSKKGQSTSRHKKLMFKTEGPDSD

On to `FC(F)(F)c1ccc(Nc2nc(-c3c(C(F)(F)F)nc4ccccn34)cs2)cc1`, for which the activation in [1] is -3.82%. The Potency entry in [2] and in test [3] was “inactive” each time. The Potency in test [4] was 0.833 µM (active); in [5], 0.417 µM (active); in test [6], 0.417 µM (active); in [7], 0.332 µM (active); in [8], 0.332 µM (active); in test [9] it was 0.296 µM (active). Besides, the Potency in [10] was 0.332 µM (active).
On to `CC(C)(O)c1ccc2c(c1)C(=O)C[C@H]1[C@](C)(C(=O)O)CCC[C@]21C`, for which, in test [1], the activation was -1.53%. In addition, the Potency result in [2] and in [3] was “inactive” in each case.
`c1cncc(CN2CCC(n3ncc4c(N5CCOCC5)nc(-c5ccc6[nH]ccc6c5)nc43)CC2)c1`: in [1], the activation was -11.7% and 12.5%. Also, the Potency entry in test [2] and in test [3] was “inactive” throughout. The Potency in [4] was 3.72 µM (active); in test [5], 7.42 µM (active); in test [6], 3.72 µM (active); in test [7], 2.95 µM (active); in test [8], 0.833 µM (active).
Take `NC1(Cc2ccc(Cl)cc2)CCN(c2ncnc3[nH]ccc23)CC1`: the activation in test [1] is -4.16% and 18.8%. In addition, the Potency entry in test [2] and in [3] was “inactive” in each case. Moreover, the Potency in test [4] is 14.8 µM (active); in test [5], 6.61 µM (active); in test [6], 7.42 µM (active); in test [7] it was 7.42 µM (active); in test [8], 5.25 µM (active).
In the case of `COCCCc1sc(-c2ccccc2)nc1C(=O)Nc1ccccc1-c1nc2cc(CN3CCCC3)cnc2s1`, the activation in test [1] is -4.33%. The Potency result in [2] and in test [3] was “inactive” in each case. The viability in test [4] was 121%. For the same compound, the Potency in test [5] was 9.1 µM (active).
For the compound `Cc1cc(CS(=O)(=O)c2ccccc2)cc(OCc2ccc(CN3CCC[C@@H]3CO)cc2)c1`, in test [1], the activation was 3.67%. Moreover, the Potency entry in test [2] and in [3] was “inactive” in each case. The viability in test [4] was 87.8%.
Turning to `Cc1nc(NC(=O)N2CCCC2C(N)=O)sc1-c1ccnc(C(C)(C)C(F)(F)F)c1` (stereo not drawn), the activation in test [1] is -0.893%. The Potency result in test [2] and in [3] was “inactive” in each case. For the same compound, the Potency in test [4] was 20.9 µM (active); in test [5] it was 2.63 µM (active); in test [6], 16.6 µM (active).
For `Cn1cnc2c(F)c(Nc3ccc(Br)cc3Cl)c(C(=O)NOCCO)cc21`, in test [1], the activation is 24.1%. The Potency entry in [2] and in test [3] was “inactive” in each case. Also, the viability in [4] was 95.4%. For the same compound, the Potency in [5] was 0.0295 µM (active).
Turning to `Clc1cc2c(NC3CCCC3)nnc(-c3ccncc3)c2cc1Cl`, the activation in test [1] was -9%. The Potency entry in [2], in [3], in [6], in test [7], in test [8] and in test [9] was “inactive” in each case. The viability in test [4] was 112%. Moreover, the Potency in [5] is 0.468 µM (active).
On to `Cc1ccc(NC(=O)Nc2cc(C(F)(F)F)ccc2F)cc1Nc1ccc2c(c1)NC(=O)/C2=C\c1ccc[nH]1`, for which, in test [1], the activation is -0.477%. The Potency entry in [2], in test [3] and in test [8] was “inactive” in each case. In addition, the Potency in test [4] was 23.5 µM (active); in test [5] it was 20.9 µM (active); in test [6] it was 16.6 µM (active); in test [7], 26.3 µM (active); in test [9] it was 20.9 µM (active).
Consider `CNC(=O)c1cc(Oc2ccc(NC(=O)Nc3ccc(Cl)c(C(F)(F)F)c3)cc2)ccn1`, for which the activation in test [1] is 4.11%. The Potency entry in [2] and in [3] was “inactive” each time. The Potency was 26.3 µM (active) in [4]; 9.34 µM (active) in test [5]; 0.0132 µM (active) in test [6]; 10.5 µM (active) in test [7]; 18.6 µM (active) in test [8]; 14.8 µM (active) in test [9].
Turning to `O=C(NOCC1CC1)c1ccc(F)c(F)c1Nc1ccc(I)cc1Cl`, in [1], the activation is 13% and 35.6% and 22.3%. Besides, the Potency result in [2] and in test [3] was “inactive” each time. Moreover, the Potency in test [4] was 23.5 µM (active); in [5] it was 0.296 µM (active); in [6], 7.42 µM (active); in [7], 8.33 µM (active); in [8] it was 16.6 µM (active); in test [9] it was 11.8 µM (active).
With `C=C1CC[C@@H]2[C@](C)(CO[C@@H]3O[C@H](CO)[C@@H](O)[C@H](O)[C@H]3O)[C@H](O)CC[C@@]2(C)[C@@H]1C/C=C1/C(=O)OC[C@H]1O`, the activation in [1] was -8.93%. Moreover, the Potency entry in test [2] and in [3] was “inactive” throughout.
Consider `CC(=O)c1c(O)cc(O[C@@H]2O[C@H](CO)[C@@H](O)[C@H](O)[C@H]2O)cc1O`, for which the activation in [1] was -8.04%. Also, the Potency result in test [2], in test [3] and in [11] was “inactive” each time.
For `CCOc1cc2ncc(C#N)c(Nc3ccc(F)c(Cl)c3)c2cc1NC(=O)/C=C/CN(C)C`, the Potency was 13.5 µM (active) in test [1]; 5.9 µM (active) in [4]; 4.17 µM (active) in test [5]; 0.934 µM (active) in [6]; 0.296 µM (active) in test [7]; 1.48 µM (active) in test [8]. Besides, the Potency in test [9] was 4.68 µM (active). Also, the Potency result in test [2] and in test [3] was “inactive” in each case.
As for `CC1=C(C(=O)Nc2cc3cn[nH]c3cc2F)C(c2ccc(C(F)(F)F)cc2)CC(=O)N1` (stereo not drawn), the activation in [1] is -14.3% and -24.1%. Besides, the Potency entry in test [2] and in test [3] was “inactive” each time. The viability in test [4] was 110%. Further, in test [5], the Potency was 2.95 µM (active).
Take `CC(NC(=O)c1ccccc1N)C(=O)O` (stereo not drawn): the activation in test [1] was -20.6%. Besides, the Potency result in test [2] and in test [3] was “inactive” each time.
`CC(=O)NC(C)c1ccc(Oc2ccc(OC(C)C)cc2)cc1` (stereo not drawn): in [1], the activation was 15.3%. In addition, the Potency entry in [2] and in [3] was “inactive” throughout. In addition, the viability in test [4] is 87.6%.

The values above are taken from PubChem BioAssay (NCATS).
